Test results: PubChem BioAssay AID1159580 (chemical genetic matrix, 2015)
About 2,000 (36%) of roughly 5,500 compounds were called active. Inconclusive results (about 18%) are left out. The list shows a part of the results. Values without a mark were called inactive. Cut-off read from the data, not from the text of the source: active = normalized growth mostly below about 0.91 (no sharp cut-off); inconclusive = no clear call, values can overlap the other calls; inactive = mostly above about 0.92.

Experiment: chemical genetic growth profiling, strain panel (AID 1159580);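 note: tested at 20 µM; growth read once vehicle control cultures reached saturation at 30 °C; 1 = growth at the plate median or of vehicle wells; lower values mean less growth of the strain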
Settings: growth OD
[1] = S. cerevisiae deletion strains, locus YAL013W, strain DEP1, stronger effect = lower value
[2] = S. cerevisiae deletion strains, locus YBR229C, strain ROT2, stronger effect = lower value
[3] = S. cerevisiae deletion strains, locus YDL101C, strain DUN1, stronger effect = lower value
[4] = S. cerevisiae deletion strains, locus YDL134C, strain PPH21, stronger effect = lower value
[5] = S. cerevisiae deletion strains, locus YDR150W, strain NUM1, stronger effect = lower value
[6] = S. cerevisiae deletion strains, locus YEL061C, strain CIN8, stronger effect = lower value
[7] = S. cerevisiae deletion strains, locus YGR078C, strain PAC10, stronger effect = lower value
[8] = S. cerevisiae deletion strains, locus YHR030C, strain SLT2, stronger effect = lower value
[9] = S. cerevisiae deletion strains, locus YHR087W, strain rtc3, stronger effect = lower value
[10] = S. cerevisiae deletion strains, locus YJR043C, strain POL32, stronger effect = lower value
[11] = S. cerevisiae deletion strains, locus YJR075W, strain HOC1, stronger effect = lower value
[12] = S. cerevisiae deletion strains, locus YLR039C, strain RIC1, stronger effect = lower value
[13] = S. cerevisiae deletion strains, locus YLR058C, strain SHM2 (second series), stronger effect = lower value
[14] = S. cerevisiae deletion strains, locus YLR085C, strain ARP6, stronger effect = lower value
[15] = S. cerevisiae deletion strains, locus YLR262C, strain YPT6, stronger effect = lower value
[16] = S. cerevisiae deletion strains, locus YML094W, strain GIM5, stronger effect = lower value
[17] = S. cerevisiae deletion strains, locus YMR219W, strain ESC1, stronger effect = lower value
[18] = S. cerevisiae deletion strains, locus YMR263W, strain SAP30, stronger effect = lower value
[19] = S. cerevisiae deletion strains, locus YNL153C, strain GIM3, stronger effect = lower value
[20] = S. cerevisiae deletion strains, locus YNL298W, strain CLA4 (second series), stronger effect = lower value
[21] = S. cerevisiae deletion strains, locus YNL322C, strain KRE1, stronger effect = lower value
[22] = S. cerevisiae deletion strains, locus YNR030W, strain Alg12, stronger effect = lower value
[23] = S. cerevisiae deletion strains, locus YPL055C, strain LGE1, stronger effect = lower value
[24] = S. cerevisiae deletion strains, locus YPL241C, strain CIN2, stronger effect = lower value
[25] = S. cerevisiae deletion strains, locus YPR135W, strain CTF4, stronger effect = lower value

O=C(Nc1cc2cc([N+](=O)[O-])ccc2oc1=O)c1c(F)cccc1F
normalized growth [1]: 1.02 | normalized growth [2]: 1.02 | normalized growth (S. cerevisiae deletion strains, locus YCL061C, strain MRC1, stronger effect = lower value): 0.989 | normalized growth [3]: 0.98 | normalized growth [4]: 1.01 | normalized growth [5]: 0.96 | normalized growth [6]: 1.01 | normalized growth [7]: 1 | normalized growth [8]: 0.994 | normalized growth [9]: 1.09 | normalized growth (S. cerevisiae deletion strains, locus YJL187C, strain SWE1, stronger effect = lower value): 1.03 | normalized growth [10]: 0.999 | normalized growth [11]: 1.02 | normalized growth [12]: 1.07 | normalized growth [13]: 1.04 | normalized growth [14]: 1.07 | normalized growth [15]: 1.07 | normalized growth [16]: 1.05 | normalized growth [17]: 1.03 | normalized growth [18]: 0.936 | normalized growth (S. cerevisiae deletion strains, locus YNL128W, strain TEP1, stronger effect = lower value): 1.01 | normalized growth [19]: 1.02 | normalized growth [20]: 1.02 | normalized growth [21]: 1.01 | normalized growth [22]: 1.04 | normalized growth (S. cerevisiae deletion strains, locus YOL006C, strain TOP1, stronger effect = lower value): 1 | normalized growth [23]: 1.03 | normalized growth [24]: 1.02 | normalized growth [25]: 1.01

CCN(CC)c1ccc(NC(=O)c2c(F)cccc2F)c(N(CC)CC)n1
normalized growth [1]: 0.986 | normalized growth [2]: 0.98 | normalized growth [3]: 0.955 | normalized growth [4]: 0.993 | normalized growth [5]: 0.99 | normalized growth [6]: 0.964 | normalized growth [7]: 0.98 | normalized growth [8]: 0.698 | normalized growth [9]: 0.952 | normalized growth [10]: 0.99 | normalized growth [11]: 0.954 | normalized growth [12]: 0.815 | normalized growth [13]: 1 | normalized growth [14]: 0.91 | normalized growth [15]: 0.863 | normalized growth [16]: 0.953 | normalized growth [17]: 0.997 | normalized growth [18]: 1 | normalized growth (S. cerevisiae deletion strains, locus YMR307W, strain GAS1, stronger effect = lower value): 0.574 (active) | normalized growth [19]: 0.991 | normalized growth [20]: 0.935 | normalized growth [21]: 0.987 | normalized growth [22]: 0.942 | normalized growth [23]: 0.963 | normalized growth [24]: 1.05 | normalized growth [25]: 0.8 | normalized growth (S. cerevisiae strains, strain wild type, stronger effect = lower value): 0.988
